PubChem BioAssay (NCI)
About 83,000 compounds went through this panel and 20% of them were active in at least one assay; those are over-represented in the sample as a whole.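 Testing used 96-well plates and a 48-hour single-concentration exposure. Example: -40 means 40% of the starting cells died.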 Values without a mark were called inactive. Calls of active or inactive are those of the source. How the source made its calls: active means growth percent below 10; inactive means the rest.

Assays:
Experiment in all cases: NCI-60 one-dose screen, 48 h (100 = growth as untreated, 0 = no growth, -100 = all killed)
HCT-15 colon = settings: 10 µM unless noted
HT29 colon = settings: 10 µM unless noted
SNB-19 CNS = settings: 10 µM unless noted
PC-3 prostate = settings: 10 µM unless noted
SK-MEL-5 melanoma = settings: 10 µM unless noted
UACC-62 melanoma = settings: 10 µM unless noted
LOX IMVI melanoma = settings: 10 µM unless noted
SK-MEL-28 melanoma = settings: 10 µM unless noted
U251 CNS = settings: 10 µM unless noted
SNB-75 CNS = settings: 10 µM

| Structure (SMILES) | growth (HCT-15 colon) | growth (HT29 colon) | growth (SNB-19 CNS) | growth (PC-3 prostate) | growth (SK-MEL-5 melanoma) | growth (UACC-62 melanoma) | growth (LOX IMVI melanoma) | growth (SK-MEL-28 melanoma) | growth (U251 CNS) | growth (SNB-75 CNS) |
| --- | --- | --- | --- | --- | --- | --- | --- | --- | --- | --- |
| Nc1cc2c(cc1C(=O)c1cccc(F)c1)OCCO2 | 93.9% | 100% | 97.1% | 94.9% | 109% | 104% | 95.6% | 105% |  |  |
| COc1ccc(Nc2nn3c(C)cc(C)nc3c2C(=O)Nc2ccc(C)cc2)c(OC)c1 | 101% | 101% | 101% | 98.8% | 103% | 93% | 109% | 94.4% |  |  |
| CCCCCCCCC(C)OC(=O)c1nn(C(C)=O)c2ccccc12 (stereo not given) | 101% | 103% |  | 95.7% | 97.7% | 92.3% | 103% | 116% | 94.7% |  |
| Cc1ccc(S(=O)(=O)NCCNc2nccc(-c3c(-c4ccc(O)cc4)nc4sccn34)n2)cc1 | 99.1% | 78.9% | 113% | 86.5% | 94.5% | 91.4% | 95.7% | 114% |  |  |
| CC(=O)Oc1csc(N(C(C)=O)c2cc(C(=O)O)cc(C(=O)O)c2)n1 | 92.8% | 104% |  | -100% (active) | 94% | 94.2% | 90.2% | 106% | 88.5% |  |
| CCN(CC)c1ccc(CNc2ccnc3ccccc23)cc1 | 58.6% | 24.8% |  | 42.4% | 8.05% (active) | 76.4% | 54.7% | 80.4% | 52.4% |  |
| Cc1cc(N/N=C/c2nc(-c3ccc(Br)cc3)oc2C)c2cc(Br)ccc2n1 | 6.22% (active) | -16.1% (active) | 41.7% | 77.2% | 92.9% | 73.9% | -37.6% (active) | 24.7% |  |  |
| O=C(NCc1cn(Cc2cccc(Oc3ccccc3)c2)nn1)c1cccnc1Nc1ccc(F)cc1 | 31.3% | 38.3% |  | 89.3% | 40.8% | 43% | 54.4% | 72.4% | 55.3% |  |
| O=C(Nc1cccc(-n2cc(-c3ccncc3)c(-c3ccc(Cl)c(O)c3)n2)c1)c1ccc(N2CCOCC2)c(C(F)(F)F)c1 | 26.2% | 98% |  | 27.2% | 50.8% | 49.2% | 9.98% (active) | 1.14% (active) | 11.8% |  |
| O=[N+]([O-])c1cccc(-c2nc3sccn3c2-c2ccnc(NCCCNS(=O)(=O)c3ccc(Cl)cc3)n2)c1 | 35.2% | 56.4% |  | 28.1% | -17.2% (active) | 7.02% (active) | 35.4% | 66% | 87.8% |  |
| Nc1nc(Nc2cc(Cl)cc(Cl)c2)nn1S(=O)(=O)c1ccc2ccccc2c1 | 59.2% | 39.8% |  | 48.9% | 86.5% | 67% | 60.1% | 84.8% | 37.5% |  |
| COc1ccc(Nc2ncccc2C(=O)NCc2cn(Cc3cccc(Oc4ccccc4)c3)nn2)cc1 | 32.2% | 12.6% | 61.2% | 54.7% | 16.3% | 35.3% | 47.7% | 63.3% |  |  |
| COc1cccc(CC(C)=C(c2ccc(OCCN3CCCCC3)cc2)c2ccc(OCCN3CCCCC3)cc2)c1 | -68.1% (active) | -77.9% (active) | -9.73% (active) | 19.2% | -96% (active) | -72.7% (active) | -91.9% (active) | -87.9% (active) |  |  |
| COc1ccc(/C=N\NC(=O)CN2CCN(c3cc4c(cc3F)c(=O)c(C(=O)N/N=C/c3ccc(OC)c(OC)c3)cn4C3CC3)CC2)cc1OC | 98% | 6.97% (active) |  | 13.3% | 41.9% | -52.1% (active) | -77.7% (active) | -34.1% (active) | -16% (active) |  |
| CCN(CC)CCCNc1nccc2ccc(Cl)cc12 | 104% | 96.9% |  | 73.6% | 99.3% | 108% | 94.7% | 117% | 96.8% |  |
| COc1ccc(C2C(C#N)=C(N)Oc3c2ccc2ccccc32)cc1 (stereo not given) | 28.3% | 34.1% |  | 39.9% | 31.2% | 23.6% | 27.1% | 52.2% | 35.4% |  |
| CCOC(=O)c1cc(C(=O)c2cc(OC)c(OC)c(OC)c2)n2c1ccc1ccccc12 | 25.7% | 9.65% (active) |  | 21.9% | 9.89% (active) | 32.1% | 40.4% | 55.9% | 49% |  |

| Structure (SMILES) | growth (HCT-15 colon) | growth (HT29 colon) | growth (SNB-19 CNS) | growth (PC-3 prostate) | growth (SK-MEL-5 melanoma) | growth (UACC-62 melanoma) | growth (LOX IMVI melanoma) | growth (SK-MEL-28 melanoma) | growth (U251 CNS) | growth (SNB-75 CNS) |
| --- | --- | --- | --- | --- | --- | --- | --- | --- | --- | --- |
| COc1ccc(-c2ccc(-c3ccc(-c4ccc(C(=N)N)cc4)s3)s2)cc1OC | -68.8% (active) | -60.2% (active) | 87.7% | 70.6% | 93.8% | 94.1% |  | 93% |  |  |
| CCCCN(CCCC)C(=N)c1ccnc2ccccc12 | 101% | 89.1% |  | 105% | 119% | 111% | 101% |  | 107% |  |
| O=[N+]([O-])c1ccc(C(c2ccccc2)c2ccccc2)cc1 | 86.4% | 84.4% |  | 94.1% | 96.7% | 85.5% | 69.7% |  | 102% |  |
| O=C1/C(=C/c2ccccc2)CN(C(=O)CCN2CCC(=NO)CC2)C/C1=C\c1ccccc1 | -42.7% (active) | -81% (active) |  | -7.51% (active) | -59.2% (active) | -59.7% (active) | -90.7% (active) | -27.4% (active) | -52.7% (active) |  |
| CCC(=O)OC1=CN2C(=NC(c3ccc(N)cc3)=CC2c2cc(OC)c(OC)c(OC)c2)S1 (stereo not given) | 27.6% | 3.44% (active) | 83.8% | 49% | 66.9% | 78% | 45.3% | 50.8% |  |  |
| Cc1nc2ncccc2nc1Nc1ccc(S(=O)(=O)Nc2ccccn2)cc1 | 123% | 121% |  | 88.1% | 99% | 89.4% | 85.1% | 101% | 94.4% |  |
| Cc1[nH]c2ccc(F)cc2c1CCNC(=O)C1CCN(C(=O)c2ccccc2)C1 (stereo not given) | 93.4% [25 µM] | 101% [25 µM] | 93.2% [25 µM] | 79.9% [25 µM] | 82.2% [25 µM] | 93.3% [25 µM] |  | 95.1% [25 µM] |  |  |
| COc1ccc2cc(-c3ccc(-c4ccc(C(=N)N)cc4)s3)ccc2c1 | 62% | 19.8% | 95.9% | 88.6% | 94.8% | 99.3% |  | 107% |  |  |
| C=C1C(=O)O[C@H]2[C@H]1CC/C(Cn1cc(-c3cccc(Cl)c3)nn1)=C\CC[C@@]1(C)O[C@@H]21 | -72.3% (active) | -56.3% (active) | 37.9% | -59.1% (active) | -52.6% (active) |  | -91.1% (active) |  |  |  |
| CN(C[C@H]1Cc2c(cccc2N2CCN(c3ncccn3)CC2)CN1)[C@H]1CCCc2cccnc21 | 31.6% | 21.2% | 41% | 34.2% | 26.9% | 53.7% | 36.4% | 65.2% |  |  |
| CCCCOc1ccc(/C=C2/SC(N3CCCC3)=NC2=O)cc1 | 97.2% | 94.6% | 92.8% | 88.7% | 95.2% | 87.4% | 96.2% | 101% |  |  |
| COc1ccc(C2CC(c3ccc(OC)cc3OC)=NN2c2ccc(S(N)(=O)=O)cc2)cc1 (stereo not given) | 75% | 71.8% |  | 56% | 91.6% | 77.2% | 101% | 125% | 79.3% |  |
| CCCCN(CCCC)c1ccc(C(=N)c2ccc(N(CCCC)CCCC)cc2)cc1 | -91.9% (active) | -81.1% (active) |  | -94.4% (active) | -97% (active) | -81.6% (active) | -97.2% (active) | 9.39% (active) | -92.9% (active) |  |
| C=C1CCC2C3(C)COC(c4ccccc4)OC3CCC2(C)C1/C=C/C1=CCOC1=O (stereo not given) | 45.6% |  | 71.8% | 26.6% | 76.5% | 58.8% | 16.1% | 98.1% | 40.1% | 51.7% |
| CN(C)CCN1C(=O)c2ccc3c4c(ccc(c24)C1=O)C(=O)N(CCN=C=S)C3=O | -78.2% (active) |  | -92.3% (active) | -80.3% (active) | -98.8% (active) | -92.5% (active) | -82.3% (active) | -87.7% (active) | -95.7% (active) | -75.3% (active) |
| C=C[C@@H]1C[C@@H]2Cc3ccccc3N1O2 | 107% |  | 109% | 116% | 107% | 101% | 104% | 109% | 101% | 102% |
